Source: the supplement of paper PMC11732987, “Enantioselective OTUD7B fragment discovery through chemoproteomics screening and high-throughput optimisation” (Communications Chemistry, 2025)

Experiments:
Assay in all cases: log2 ratio of Biotin-Ahx-Ub-VS probe labelling (fragment/DMSO); higher = less target engagement (more negative = stronger competition), active = hit call of the paper (q ≤ 0.05, log2 ratio ≤ -1)
Conditions in all cases: compound concentration: 200 uM; treatment time: 3 h
[1] = target: USP34 (UniProt Q70CQ2)
USP34, sequence (Q70CQ2 whole entry, the tested form may be a part): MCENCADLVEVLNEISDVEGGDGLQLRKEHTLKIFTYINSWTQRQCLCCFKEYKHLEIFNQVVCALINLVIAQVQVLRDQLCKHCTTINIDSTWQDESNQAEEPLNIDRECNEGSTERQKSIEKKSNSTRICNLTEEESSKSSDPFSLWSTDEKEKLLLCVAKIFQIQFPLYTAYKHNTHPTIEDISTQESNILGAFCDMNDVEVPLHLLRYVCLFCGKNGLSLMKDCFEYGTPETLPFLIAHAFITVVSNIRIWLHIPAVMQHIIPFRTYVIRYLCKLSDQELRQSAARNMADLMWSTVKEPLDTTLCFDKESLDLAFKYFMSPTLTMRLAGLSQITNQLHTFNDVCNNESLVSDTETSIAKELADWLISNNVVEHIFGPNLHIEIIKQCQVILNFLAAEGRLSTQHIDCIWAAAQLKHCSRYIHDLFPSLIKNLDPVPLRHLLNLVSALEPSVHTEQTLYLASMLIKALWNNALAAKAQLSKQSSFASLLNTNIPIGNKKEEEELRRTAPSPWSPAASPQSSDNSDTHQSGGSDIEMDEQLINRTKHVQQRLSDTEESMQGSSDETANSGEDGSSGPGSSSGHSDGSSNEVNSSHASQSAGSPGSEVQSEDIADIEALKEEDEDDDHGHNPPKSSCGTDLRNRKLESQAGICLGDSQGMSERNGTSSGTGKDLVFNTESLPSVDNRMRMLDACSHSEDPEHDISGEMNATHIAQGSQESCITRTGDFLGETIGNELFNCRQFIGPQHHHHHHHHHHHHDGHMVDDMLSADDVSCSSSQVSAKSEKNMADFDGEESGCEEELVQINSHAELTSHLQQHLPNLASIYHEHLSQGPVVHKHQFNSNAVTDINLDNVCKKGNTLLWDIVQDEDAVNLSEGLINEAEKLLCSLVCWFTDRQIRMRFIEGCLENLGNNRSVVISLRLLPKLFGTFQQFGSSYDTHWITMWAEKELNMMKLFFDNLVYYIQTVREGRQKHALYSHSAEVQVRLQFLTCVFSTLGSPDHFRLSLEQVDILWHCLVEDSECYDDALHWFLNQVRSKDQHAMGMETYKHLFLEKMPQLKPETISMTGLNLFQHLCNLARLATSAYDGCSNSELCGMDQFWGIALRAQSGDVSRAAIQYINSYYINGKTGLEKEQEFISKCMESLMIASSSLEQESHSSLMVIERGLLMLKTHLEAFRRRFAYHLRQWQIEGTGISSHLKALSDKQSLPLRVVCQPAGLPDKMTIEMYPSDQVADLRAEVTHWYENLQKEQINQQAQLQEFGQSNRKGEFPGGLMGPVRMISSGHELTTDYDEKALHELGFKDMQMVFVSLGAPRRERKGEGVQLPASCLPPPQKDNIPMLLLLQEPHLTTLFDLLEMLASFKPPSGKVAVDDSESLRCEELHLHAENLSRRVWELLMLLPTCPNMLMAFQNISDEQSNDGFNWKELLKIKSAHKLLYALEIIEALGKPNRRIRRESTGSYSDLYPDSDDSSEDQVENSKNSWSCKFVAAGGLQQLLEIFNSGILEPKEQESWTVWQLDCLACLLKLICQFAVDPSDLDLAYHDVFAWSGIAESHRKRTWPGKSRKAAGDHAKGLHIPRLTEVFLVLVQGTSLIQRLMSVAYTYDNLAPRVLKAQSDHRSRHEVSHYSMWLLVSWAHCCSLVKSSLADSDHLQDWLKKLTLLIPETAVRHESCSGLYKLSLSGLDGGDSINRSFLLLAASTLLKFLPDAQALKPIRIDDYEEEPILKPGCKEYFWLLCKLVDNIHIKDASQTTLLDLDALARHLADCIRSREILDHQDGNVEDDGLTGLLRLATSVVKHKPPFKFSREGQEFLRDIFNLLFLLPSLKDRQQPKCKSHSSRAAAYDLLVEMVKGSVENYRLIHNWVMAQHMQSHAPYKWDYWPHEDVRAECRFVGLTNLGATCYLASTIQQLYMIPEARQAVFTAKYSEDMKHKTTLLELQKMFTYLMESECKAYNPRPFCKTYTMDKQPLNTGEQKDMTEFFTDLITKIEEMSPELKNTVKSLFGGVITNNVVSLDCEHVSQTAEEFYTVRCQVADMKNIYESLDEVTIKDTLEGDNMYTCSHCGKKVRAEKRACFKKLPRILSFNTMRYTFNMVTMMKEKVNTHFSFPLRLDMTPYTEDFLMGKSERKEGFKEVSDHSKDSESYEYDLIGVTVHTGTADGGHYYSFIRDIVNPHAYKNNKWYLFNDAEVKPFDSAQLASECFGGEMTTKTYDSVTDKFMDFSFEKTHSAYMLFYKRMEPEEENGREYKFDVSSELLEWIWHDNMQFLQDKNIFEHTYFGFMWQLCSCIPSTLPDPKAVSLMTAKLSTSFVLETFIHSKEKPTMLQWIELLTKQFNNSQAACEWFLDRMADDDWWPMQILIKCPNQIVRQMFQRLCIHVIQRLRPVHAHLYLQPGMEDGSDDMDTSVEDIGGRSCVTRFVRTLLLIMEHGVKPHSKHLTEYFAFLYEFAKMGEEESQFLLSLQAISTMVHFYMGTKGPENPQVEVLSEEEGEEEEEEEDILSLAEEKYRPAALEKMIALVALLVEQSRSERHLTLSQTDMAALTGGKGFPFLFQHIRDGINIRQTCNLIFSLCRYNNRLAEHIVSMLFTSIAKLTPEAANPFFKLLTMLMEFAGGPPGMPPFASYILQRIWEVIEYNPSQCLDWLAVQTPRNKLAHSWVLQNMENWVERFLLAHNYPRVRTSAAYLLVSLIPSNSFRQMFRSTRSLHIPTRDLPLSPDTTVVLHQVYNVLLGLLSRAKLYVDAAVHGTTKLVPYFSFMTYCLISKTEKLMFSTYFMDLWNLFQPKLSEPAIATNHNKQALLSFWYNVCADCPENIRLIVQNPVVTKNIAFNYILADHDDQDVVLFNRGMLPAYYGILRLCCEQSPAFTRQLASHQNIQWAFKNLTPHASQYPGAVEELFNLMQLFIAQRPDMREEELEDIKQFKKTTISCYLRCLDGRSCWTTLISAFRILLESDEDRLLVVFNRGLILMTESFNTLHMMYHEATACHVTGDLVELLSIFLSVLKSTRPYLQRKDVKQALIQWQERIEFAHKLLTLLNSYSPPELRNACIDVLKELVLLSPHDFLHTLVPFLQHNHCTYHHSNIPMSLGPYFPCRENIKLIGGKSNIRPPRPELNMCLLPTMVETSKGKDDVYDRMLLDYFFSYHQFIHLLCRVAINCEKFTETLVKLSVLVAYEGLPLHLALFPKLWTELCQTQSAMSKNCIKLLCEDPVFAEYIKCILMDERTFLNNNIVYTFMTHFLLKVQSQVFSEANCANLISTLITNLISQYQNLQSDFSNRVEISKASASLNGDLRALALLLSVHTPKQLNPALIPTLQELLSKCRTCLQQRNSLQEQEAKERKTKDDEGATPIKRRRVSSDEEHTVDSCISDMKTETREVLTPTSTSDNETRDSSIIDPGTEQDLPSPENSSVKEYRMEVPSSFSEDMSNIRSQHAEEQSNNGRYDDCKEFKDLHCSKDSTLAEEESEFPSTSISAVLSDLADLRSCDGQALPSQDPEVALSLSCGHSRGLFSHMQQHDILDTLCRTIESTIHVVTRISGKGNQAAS
Method in brief: (§1)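 HEK293T lysate, 495 µg per sample in Tris/CHAPS/IGEPAL buffer with protease inhibitors, was treated in triplicate with fragment at 200 µM or vehicle for 3 h and then with Biotin-Ahx-Ub-VS at 0.5 µM final for 1 h. Labelled DUBs were NeutrAvidin-enriched, digested with LysC and trypsin, and run by diaPASEF LC-MS/MS. Spectronaut label-free quantities were global-median-normalised, and values are average log2 fragment/vehicle ratios by unpaired t-test on proteins with ≥2 unique peptides.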

[2] = target: T1, USP36 (UniProt Q9P275)
T1 sequence (whole entry): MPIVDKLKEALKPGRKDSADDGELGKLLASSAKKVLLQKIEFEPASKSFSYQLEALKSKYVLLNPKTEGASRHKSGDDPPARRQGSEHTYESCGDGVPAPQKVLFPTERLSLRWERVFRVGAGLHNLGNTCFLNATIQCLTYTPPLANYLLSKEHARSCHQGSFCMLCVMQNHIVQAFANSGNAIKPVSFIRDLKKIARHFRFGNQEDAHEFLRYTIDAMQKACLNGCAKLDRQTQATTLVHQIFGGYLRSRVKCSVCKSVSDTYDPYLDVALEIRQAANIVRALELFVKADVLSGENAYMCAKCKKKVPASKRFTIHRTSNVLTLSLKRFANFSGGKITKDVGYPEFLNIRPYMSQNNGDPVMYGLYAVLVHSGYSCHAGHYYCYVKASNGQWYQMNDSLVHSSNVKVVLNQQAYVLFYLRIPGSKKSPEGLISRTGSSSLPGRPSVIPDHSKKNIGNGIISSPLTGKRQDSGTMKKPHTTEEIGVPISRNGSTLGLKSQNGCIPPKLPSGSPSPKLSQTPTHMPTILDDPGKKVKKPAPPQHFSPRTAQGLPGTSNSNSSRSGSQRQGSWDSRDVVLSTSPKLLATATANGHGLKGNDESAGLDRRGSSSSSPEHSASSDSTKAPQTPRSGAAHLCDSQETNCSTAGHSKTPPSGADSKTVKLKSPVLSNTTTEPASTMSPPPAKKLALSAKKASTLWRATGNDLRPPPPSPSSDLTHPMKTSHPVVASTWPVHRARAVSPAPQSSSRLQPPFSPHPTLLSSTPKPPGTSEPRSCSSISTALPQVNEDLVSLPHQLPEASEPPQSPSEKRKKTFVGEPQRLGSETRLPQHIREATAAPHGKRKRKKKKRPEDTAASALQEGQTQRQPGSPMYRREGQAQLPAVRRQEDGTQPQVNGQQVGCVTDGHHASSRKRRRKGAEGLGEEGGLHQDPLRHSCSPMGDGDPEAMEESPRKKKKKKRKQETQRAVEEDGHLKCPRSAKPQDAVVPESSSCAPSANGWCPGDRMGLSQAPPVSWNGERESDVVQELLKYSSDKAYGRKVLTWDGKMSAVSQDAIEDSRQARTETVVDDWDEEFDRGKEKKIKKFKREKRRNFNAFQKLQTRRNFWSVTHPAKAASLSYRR
Method in brief: as §1

[3] = target: T2, USP38 (UniProt Q8NB14)
T2 sequence (whole entry): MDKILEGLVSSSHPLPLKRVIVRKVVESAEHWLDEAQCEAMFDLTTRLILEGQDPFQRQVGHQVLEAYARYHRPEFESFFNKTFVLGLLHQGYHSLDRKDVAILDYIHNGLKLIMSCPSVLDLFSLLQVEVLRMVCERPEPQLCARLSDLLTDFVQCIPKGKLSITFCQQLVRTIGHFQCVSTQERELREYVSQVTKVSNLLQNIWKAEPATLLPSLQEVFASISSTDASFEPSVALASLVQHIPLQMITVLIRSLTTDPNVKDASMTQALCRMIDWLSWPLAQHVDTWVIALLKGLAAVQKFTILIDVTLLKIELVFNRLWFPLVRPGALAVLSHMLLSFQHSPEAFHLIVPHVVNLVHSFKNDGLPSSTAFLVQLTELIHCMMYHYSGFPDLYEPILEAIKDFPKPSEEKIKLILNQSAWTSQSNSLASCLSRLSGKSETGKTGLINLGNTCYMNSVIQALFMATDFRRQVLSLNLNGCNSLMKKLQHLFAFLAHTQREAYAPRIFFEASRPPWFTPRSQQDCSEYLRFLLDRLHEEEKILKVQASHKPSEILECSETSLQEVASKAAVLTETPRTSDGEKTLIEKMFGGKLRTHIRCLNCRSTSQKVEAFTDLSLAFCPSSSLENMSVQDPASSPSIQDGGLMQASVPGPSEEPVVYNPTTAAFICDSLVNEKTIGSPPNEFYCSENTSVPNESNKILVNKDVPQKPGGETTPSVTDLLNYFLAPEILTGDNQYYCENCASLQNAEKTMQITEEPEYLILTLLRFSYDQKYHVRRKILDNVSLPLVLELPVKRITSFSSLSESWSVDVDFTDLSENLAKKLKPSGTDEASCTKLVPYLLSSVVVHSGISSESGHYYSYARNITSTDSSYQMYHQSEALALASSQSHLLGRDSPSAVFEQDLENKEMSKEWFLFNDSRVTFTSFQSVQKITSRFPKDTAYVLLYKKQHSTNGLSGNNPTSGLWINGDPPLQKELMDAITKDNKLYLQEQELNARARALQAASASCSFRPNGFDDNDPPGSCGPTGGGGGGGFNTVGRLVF
Method in brief: as §1

[4] = target: T3, USP39 (UniProt Q53GS9)
T3 sequence (whole entry): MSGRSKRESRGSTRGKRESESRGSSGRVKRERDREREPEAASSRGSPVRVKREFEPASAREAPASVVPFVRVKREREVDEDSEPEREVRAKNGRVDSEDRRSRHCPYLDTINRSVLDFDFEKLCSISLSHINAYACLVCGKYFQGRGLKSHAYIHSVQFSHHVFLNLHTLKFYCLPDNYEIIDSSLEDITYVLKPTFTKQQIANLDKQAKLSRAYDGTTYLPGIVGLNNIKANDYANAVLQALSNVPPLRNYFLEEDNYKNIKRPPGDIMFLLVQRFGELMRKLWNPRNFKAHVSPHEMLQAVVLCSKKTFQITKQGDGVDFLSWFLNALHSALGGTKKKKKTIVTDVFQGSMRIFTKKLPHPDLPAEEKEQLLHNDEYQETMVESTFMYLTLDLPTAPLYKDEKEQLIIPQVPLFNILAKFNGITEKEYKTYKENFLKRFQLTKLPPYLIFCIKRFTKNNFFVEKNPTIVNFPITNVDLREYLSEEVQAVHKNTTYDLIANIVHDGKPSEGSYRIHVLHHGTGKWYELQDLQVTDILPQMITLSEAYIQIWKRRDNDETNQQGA
Method in brief: as §1

[5] = target: T4, USP4 (UniProt Q13107)
T4 sequence (whole entry): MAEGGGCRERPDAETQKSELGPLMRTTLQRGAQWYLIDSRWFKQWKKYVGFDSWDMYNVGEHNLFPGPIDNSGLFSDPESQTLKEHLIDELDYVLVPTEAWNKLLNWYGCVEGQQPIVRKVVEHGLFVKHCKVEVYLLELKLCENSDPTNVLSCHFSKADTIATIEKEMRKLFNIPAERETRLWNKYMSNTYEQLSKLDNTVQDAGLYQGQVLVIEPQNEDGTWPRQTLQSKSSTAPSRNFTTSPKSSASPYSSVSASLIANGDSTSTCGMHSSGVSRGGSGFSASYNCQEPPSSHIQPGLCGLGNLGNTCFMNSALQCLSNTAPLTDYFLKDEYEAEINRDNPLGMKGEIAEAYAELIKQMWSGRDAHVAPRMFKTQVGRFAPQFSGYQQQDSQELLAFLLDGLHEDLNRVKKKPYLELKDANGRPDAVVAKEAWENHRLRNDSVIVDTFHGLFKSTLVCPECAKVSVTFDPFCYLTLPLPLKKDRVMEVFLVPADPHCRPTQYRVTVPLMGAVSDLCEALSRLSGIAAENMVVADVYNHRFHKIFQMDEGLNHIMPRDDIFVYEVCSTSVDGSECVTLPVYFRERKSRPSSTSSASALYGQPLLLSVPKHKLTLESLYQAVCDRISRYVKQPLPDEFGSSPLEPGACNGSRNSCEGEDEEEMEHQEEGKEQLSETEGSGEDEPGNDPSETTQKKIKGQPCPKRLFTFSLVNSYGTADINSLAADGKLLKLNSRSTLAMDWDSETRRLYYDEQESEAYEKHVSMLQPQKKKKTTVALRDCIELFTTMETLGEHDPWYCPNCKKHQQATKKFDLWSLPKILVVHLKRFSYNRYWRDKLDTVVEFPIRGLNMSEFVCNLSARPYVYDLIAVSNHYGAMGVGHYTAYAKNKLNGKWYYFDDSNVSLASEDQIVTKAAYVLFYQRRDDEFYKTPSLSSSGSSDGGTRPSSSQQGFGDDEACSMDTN
Method in brief: as §1

Measured: log2 ratio of Biotin-Ahx-Ub-VS probe labelling

CC1Cc2ccccc2N1C(=O)CCl (stereo not given)
inactive: [1] -0.159 | [2] 0.0162 | [3] -0.00784 | [4] -0.0124 | [5] -0.603
